From PubChem BioAssay (NCATS) come the findings set out here.

A short description of assay [1]: qHTS assay to identify small molecule inhibitors of chordoma cells - UCH-1 (AID 1259355). Also: nearly all actives have a fitted effect of over 55% in size. The method, boiled down:
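Seed 800 cells per well; incubate overnight at 37 C, 5% CO2. Add test compounds (15 concentrations), then the auranofin–topoisomerase-agent combination. Incubate 48hr, add CellTiter-Glo, wait 30min, read luminescence.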
For orientation: In qHTS, concentration-response curves come from the screen itself.

A short description of assay [2]: qHTS assay to identify small molecule inhibitors of chordoma cells - UCH-2 (AID 1259356). Also: series mostly up to about 46 µM.
The nature of assay [3]: P-glycoprotein substrates identified in KB-8-5-11 adenocarcinoma cell line, qHTS therapeutic library screen (AID 1346987). Also: nearly all actives have a fitted effect of over 65% in size. Also: potency is read from the fitted curve at half-maximal effect. The method, boiled down:
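KB-8-5-11, a colchicine-selected P-gp-overexpressing KB-3-1 subline, was grown without colchicine for the assay. Cells were seeded at 500 cells/well, dosed in concentration-response and incubated 72 h at 37 degree C, 5% CO2. Viability was read by CellTiter-Glo luminescence.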

Assay [4] is described as follows: NS1 protein of Zika virus - qHTS assay to identify small molecule inhibitors in human HEK 293 cells (AID 1347053). Also: series mostly up to about 46 µM; nearly all actives have a fitted effect of over 55% in size. In outline: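 HEK 293 cells, seeded 20 h at 37 C, were pretreated with compound 1 h, then infected with ZIKV MR766 (MOI = 0.5) for 24 h. NS1 was read by TR-FRET with two anti-NS1 antibodies, normalized to uninfected and infected wells.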
Assay [5] can be described thus: qHTS for Inhibitors of the Functional Ribonucleoprotein Complex (vRNP) of Lassa (LASV) Arenavirus: LASV Primary Screen - GLuc reporter signal (AID 1347082; calls by dose curve; tested in HEK293 reporter line; also: series mostly up to about 57 µM; nearly all actives have a fitted effect of over 60% in size).
Assay [6] is described as follows: qHTS for Inhibitors of the Functional Ribonucleoprotein Complex (vRNP) of Lassa (LASV) Arenavirus: Viability assay - alamar blue signal for LASV Primary Screen (AID 1347083; calls by dose curve; tested in HEK293 reporter line; also: series mostly up to about 57 µM; nearly all actives have a fitted effect of over 80% in size).
The nature of assay [7]: qHTS for Inhibitors of the Functional Ribonucleoprotein Complex (vRNP) of Lymphocytic Choriomeningitis Arenaviruses (LCMV): Viability assay - alamar blue signal for LCMV Primary Screen (AID 1347085; calls by dose curve; tested in HEK293 reporter line; also: series mostly up to about 57 µM; nearly all actives have a fitted effect of over 80% in size).
Assay [8] can be described thus: Identifying Small Molecule Inhibitors of Pancreatic Cancer Stem Cells (A2780, Spheroid) (AID 1259357).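 Also: compound exposure lasted 48 h before the ATP luminescence read.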 The method, boiled down:
(§1)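 Cytotoxicity read by CellTiter-Glo luminescence after 48 h compound exposure at 37C; percent activity scaled between DMSO-treated cells and cell-free wells. Spheroid formats used cells pre-formed 14 days in stem cell media on hydrogel.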

Assay [9] in a line: Identifying Small Molecule Inhibitors of Pancreatic Cancer Stem Cells (SN12C, Adherent) (AID 1259358).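 Also: cell survival measured after 48 h of compound exposure.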 The method, boiled down:
as §1

Assay [10] in a line: Identifying Small Molecule Inhibitors of Pancreatic Cancer Stem Cells (SN12C, Spheroid) (AID 1259360). In outline: as §1
Assay [11] is described as follows: Identifying Small Molecule Inhibitors of Pancreatic Cancer Stem Cells (A278, Adherent) (AID 1259361). Also: nearly all actives have a fitted effect of over 35% in size. In outline:
as §1

Assay [12] is described as follows: Natriuretic polypeptide receptor (hNpr1) antagonism - Pilot counterscreen GloSensor control cell line (AID 1347045; calls by dose curve; also: series mostly up to about 38 µM). In outline: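 HEK293 cGMP GloSensor cells preloaded 2 h with 2% GloSensor reagent, then compound 30 min before baseline luminescence read. Stimulated with 50 uM sodium nitroprusside, 20 min at room temperature, then read again; counterscreen for Npr1 antagonism.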
(In general: Counterscreens check selectivity or assay interference.)

For assay [13], the target named is Atrial natriuretic peptide receptor 1 (Homo sapiens) (UniProt P16066). The assay can be described thus: Natriuretic polypeptide receptor (hNpr1) antagonism - Pilot screen (AID 1347049; calls by dose curve;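 also: agonist-evoked cGMP luminescence read 20 min after hNppA addition; series mostly up to about 58 µM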). In outline:
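Readout is cGMP-driven firefly luciferase luminescence in HEK293 cells carrying hNpr1 and a PDE5-domain GloSensor, read before and 20 min after 0.1 nM hNppA stimulation. Cells had 2% substrate reagent for 2 h and test compound for 30 min.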

Assay [14] concerns the target Atrial natriuretic peptide receptor 2 (Homo sapiens) (UniProt P20594). The assay can be described thus: Natriuretic polypeptide receptor (hNpr2) antagonism - Pilot subtype selectivity assay (AID 1347050; calls by dose curve). The method, boiled down: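 Pilot selectivity screen against hNpr2: HEK293 cGMP-sensor cells are treated with LOPAC1280 compounds, then with hNppC peptide at 1 nM final. The cGMP-driven luminescence change over 20 min at room temperature is the read-out.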

The target in assay [15] is T1, Tyrosine-protein phosphatase non-receptor type substrate 1 (Homo sapiens) + Leukocyte surface antigen CD47 (Homo sapiens) (UniProt P78324+Q08722). The assay can be described thus: CD47-SIRPalpha protein protein interaction - LANCE assay qHTS validation (AID 1347057; active = well fitted curve in the direction sought with a large enough effect in the signal ratio, with a control signal flat, not every such curve was filed as active; the % refers to the signal ratio; also: series mostly up to about 38 µM). In outline: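 First, His-tagged CD47 and Eu-labelled anti-His antibody met the compound for 30 min; next, site-specifically biotinylated SIRPalpha was added for 30 min; finally streptavidin-APC was added before reading the TR-FRET ratio.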

Assay [16] has as its target T1, Tyrosine-protein phosphatase non-receptor type substrate 1 (Homo sapiens) + Leukocyte surface antigen CD47 (Homo sapiens). The assay can be described thus: CD47-SIRPalpha protein protein interaction - HTRF assay qHTS validation (AID 1347058; active = well fitted curve in the direction sought with a large enough effect in the signal ratio, not every such curve was filed as active; the % refers to the signal ratio;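 also: recombinant soluble extracellular CD47 with His tag and biotinylated SIRPalpha domains; series mostly up to about 38 µM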). In outline:
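TR-FRET read (Ch1/Ch2 ratio) of soluble extracellular CD47 and Avi-biotinylated SIRPalpha domains in PBS pH 7.4 with 0.05% IGEPAL; 7-point compound titration. Sequential 30 min room-temperature steps; non-biotinylated SIRPalpha as control inhibitor.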

Assay [17] shares this target. The assay can be described thus: CD47-SIRPalpha protein protein interaction - Alpha assay qHTS validation (AID 1347059).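 Also: bead proximity luminescence from CD47 binding SIRPalpha after compound preincubation with SIRPalpha.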 The method, boiled down: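 Binding is measured by AlphaScreen proximity: Ni-NTA acceptor beads capture His-CD47, streptavidin donor beads capture biotin-SIRPalpha. Each of three additions (SIRPalpha with compound, CD47, beads) incubates 30 min at room temperature protected from light.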

Assay [18] has as its target Parathyroid hormone/parathyroid hormone-related peptide receptor (Homo sapiens) (UniProt Q03431). The assay can be described thus: qHTS for PTHR1 Agonists: Optimization Screen against the NCGC LOPAC library (AID 1347079).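 Also: GloSensor cAMP luminescence in HEK-293 GP2 cells expressing human PTHR1 with IBMX.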 The method, boiled down:
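Agonist readout: GloSensor cAMP luminescence, read after 15 min at room temperature. HEK-293-derived GP2 line carries PTHR1; compounds tested as a titration for 1 hr at 37C in presence of IBMX. M-PTH (1-15) served as control.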

Results filed as inconclusive are left out. Activity calls are given as the source filed them. Unless noted, calls follow the shape of the dose curve; as a rule, active = well fitted curve in the direction sought with a large enough effect; inconclusive = small, poorly fitted or top-dose-only effect, or another doubt; inactive = no such curve, though single readings can be large; an effect the other way counts as inactive or inconclusive.

T1 sequence (P78324 whole entry, looked up): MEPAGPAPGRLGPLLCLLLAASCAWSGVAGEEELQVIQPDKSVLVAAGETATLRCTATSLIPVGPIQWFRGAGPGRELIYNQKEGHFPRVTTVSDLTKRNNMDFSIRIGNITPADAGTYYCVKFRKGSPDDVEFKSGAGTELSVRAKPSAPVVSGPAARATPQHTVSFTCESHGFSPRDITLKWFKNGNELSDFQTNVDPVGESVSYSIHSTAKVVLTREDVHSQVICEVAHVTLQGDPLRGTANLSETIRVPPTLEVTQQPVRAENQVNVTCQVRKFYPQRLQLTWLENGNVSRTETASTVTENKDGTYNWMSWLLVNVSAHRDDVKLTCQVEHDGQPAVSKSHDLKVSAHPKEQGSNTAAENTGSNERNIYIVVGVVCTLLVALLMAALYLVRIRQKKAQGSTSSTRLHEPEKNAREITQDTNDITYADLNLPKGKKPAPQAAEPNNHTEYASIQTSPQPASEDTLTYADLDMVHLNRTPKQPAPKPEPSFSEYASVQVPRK
T1 sequence (Q08722 whole entry, looked up): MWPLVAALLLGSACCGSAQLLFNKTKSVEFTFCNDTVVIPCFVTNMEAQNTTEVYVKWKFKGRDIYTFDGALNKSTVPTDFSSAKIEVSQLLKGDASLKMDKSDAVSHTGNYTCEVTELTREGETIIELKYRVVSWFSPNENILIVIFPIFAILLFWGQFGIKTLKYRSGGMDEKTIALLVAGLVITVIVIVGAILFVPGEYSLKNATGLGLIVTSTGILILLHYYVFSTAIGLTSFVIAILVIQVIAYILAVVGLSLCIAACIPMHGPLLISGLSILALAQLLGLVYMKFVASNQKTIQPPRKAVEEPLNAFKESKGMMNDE
Chain of Atrial natriuretic peptide receptor 2 (Homo sapiens) (P20594 whole entry, looked up): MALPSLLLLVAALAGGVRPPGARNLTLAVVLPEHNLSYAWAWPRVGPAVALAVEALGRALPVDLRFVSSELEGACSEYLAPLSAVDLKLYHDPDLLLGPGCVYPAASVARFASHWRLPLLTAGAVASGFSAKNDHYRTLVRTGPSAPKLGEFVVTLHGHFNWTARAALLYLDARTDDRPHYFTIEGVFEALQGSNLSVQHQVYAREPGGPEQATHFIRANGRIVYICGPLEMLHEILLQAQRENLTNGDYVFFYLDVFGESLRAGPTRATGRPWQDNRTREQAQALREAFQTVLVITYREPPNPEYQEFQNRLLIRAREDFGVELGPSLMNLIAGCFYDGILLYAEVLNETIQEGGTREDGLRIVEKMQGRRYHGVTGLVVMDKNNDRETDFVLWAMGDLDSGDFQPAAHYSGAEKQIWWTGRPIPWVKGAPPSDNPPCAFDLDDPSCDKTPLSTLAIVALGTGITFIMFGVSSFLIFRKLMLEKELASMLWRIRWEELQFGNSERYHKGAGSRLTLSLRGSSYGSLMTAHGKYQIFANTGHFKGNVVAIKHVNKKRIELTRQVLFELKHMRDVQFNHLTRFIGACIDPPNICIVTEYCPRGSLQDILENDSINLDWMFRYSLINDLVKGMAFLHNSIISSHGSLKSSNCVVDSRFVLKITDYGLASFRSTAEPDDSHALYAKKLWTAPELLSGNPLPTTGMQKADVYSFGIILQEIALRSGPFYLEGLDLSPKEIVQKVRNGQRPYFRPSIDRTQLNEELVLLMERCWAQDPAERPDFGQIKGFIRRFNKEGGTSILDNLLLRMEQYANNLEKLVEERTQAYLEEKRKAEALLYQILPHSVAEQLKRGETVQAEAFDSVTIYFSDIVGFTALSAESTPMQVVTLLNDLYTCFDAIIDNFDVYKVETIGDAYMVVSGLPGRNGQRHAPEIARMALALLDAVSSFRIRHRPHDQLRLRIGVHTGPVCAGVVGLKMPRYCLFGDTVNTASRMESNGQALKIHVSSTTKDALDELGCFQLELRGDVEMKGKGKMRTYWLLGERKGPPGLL
Chain of Parathyroid hormone/parathyroid hormone-related peptide receptor (Homo sapiens) (Q03431 whole entry, looked up): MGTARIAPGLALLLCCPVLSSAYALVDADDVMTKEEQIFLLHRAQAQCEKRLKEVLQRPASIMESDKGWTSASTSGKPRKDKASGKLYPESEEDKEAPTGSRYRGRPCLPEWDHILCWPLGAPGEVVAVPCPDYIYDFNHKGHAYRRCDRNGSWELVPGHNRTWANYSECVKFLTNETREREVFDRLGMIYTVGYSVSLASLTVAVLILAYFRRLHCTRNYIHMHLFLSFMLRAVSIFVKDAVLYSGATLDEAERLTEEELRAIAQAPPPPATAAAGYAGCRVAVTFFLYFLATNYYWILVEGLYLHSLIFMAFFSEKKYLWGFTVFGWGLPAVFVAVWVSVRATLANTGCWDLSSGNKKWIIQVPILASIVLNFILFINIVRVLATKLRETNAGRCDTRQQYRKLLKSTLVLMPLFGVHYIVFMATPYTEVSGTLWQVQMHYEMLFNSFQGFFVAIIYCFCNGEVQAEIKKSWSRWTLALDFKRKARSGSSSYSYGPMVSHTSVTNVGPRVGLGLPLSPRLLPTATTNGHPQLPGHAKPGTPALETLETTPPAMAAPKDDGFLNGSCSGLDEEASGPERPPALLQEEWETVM
Chain of Atrial natriuretic peptide receptor 1 (Homo sapiens) (P16066 whole entry, looked up): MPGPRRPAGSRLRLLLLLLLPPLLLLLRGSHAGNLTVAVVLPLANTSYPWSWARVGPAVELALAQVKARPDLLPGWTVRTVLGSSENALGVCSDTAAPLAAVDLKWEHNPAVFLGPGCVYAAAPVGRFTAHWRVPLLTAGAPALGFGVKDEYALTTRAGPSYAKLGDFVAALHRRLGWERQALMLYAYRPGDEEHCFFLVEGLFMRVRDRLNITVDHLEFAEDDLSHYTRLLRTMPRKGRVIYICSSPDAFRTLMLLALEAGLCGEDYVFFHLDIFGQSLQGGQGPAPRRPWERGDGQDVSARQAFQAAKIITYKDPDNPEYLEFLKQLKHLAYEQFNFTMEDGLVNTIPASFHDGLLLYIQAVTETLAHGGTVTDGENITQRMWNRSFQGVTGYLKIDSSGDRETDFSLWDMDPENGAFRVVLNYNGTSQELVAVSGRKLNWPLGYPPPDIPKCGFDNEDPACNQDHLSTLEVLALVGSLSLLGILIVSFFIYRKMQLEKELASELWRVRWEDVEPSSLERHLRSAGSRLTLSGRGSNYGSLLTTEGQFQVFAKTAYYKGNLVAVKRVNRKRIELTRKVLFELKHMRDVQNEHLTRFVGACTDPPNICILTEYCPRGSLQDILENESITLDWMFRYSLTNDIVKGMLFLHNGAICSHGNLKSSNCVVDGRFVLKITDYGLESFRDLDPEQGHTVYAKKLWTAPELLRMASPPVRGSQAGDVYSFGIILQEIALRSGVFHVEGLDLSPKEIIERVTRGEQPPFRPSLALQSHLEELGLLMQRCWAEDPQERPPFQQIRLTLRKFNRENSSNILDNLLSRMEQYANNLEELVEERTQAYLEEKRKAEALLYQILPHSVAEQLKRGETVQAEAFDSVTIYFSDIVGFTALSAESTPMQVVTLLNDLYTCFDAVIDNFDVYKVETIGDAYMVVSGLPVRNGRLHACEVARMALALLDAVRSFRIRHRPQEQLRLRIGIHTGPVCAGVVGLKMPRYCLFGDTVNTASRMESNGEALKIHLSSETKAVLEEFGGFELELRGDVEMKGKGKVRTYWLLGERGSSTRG

Consider `c1cc2c(c(N3CCNCC3)c1)OCCO2`, for which the Potency entry in assay [1], in assay [2], in assay [3], in [4], in [5] and in [6] was “inactive” in each case. Moreover, in assay [7], the Potency result is “inactive”.

`NC(=O)OCCCc1ccccc1`: the Potency result in [1], in [2], in assay [3], in assay [4], in assay [5] and in [6] was “inactive” throughout. Further, the Potency result in assay [7] is “inactive”.

For the molecule `CCS(=O)(=O)C(C)(C)S(=O)(=O)CC`, the Potency entry in [1], in [2], in assay [3], in [4], in assay [5] and in assay [6] was “inactive” in each case. Besides, the Potency result in assay [7] was “inactive”.

For `CNC(=O)NC(O)C(Cl)(Cl)Cl` (stereo unspecified), the Potency result in assay [1], in assay [2], in assay [3], in [4], in assay [5] and in [6] was “inactive” each time. In addition, the Potency result in assay [7] was “inactive”.

For the molecule `CC[C@]1(O)CC[C@H]2[C@@H]3CCC4=CCCC[C@@H]4[C@H]3CC[C@@]21C`, the Potency entry in [1], in assay [2], in assay [4] and in assay [5] was “inactive” in each case. Also, in assay [3], the Potency was 6.51 µM (active).

Regarding `OC(c1ccccc1)(c1ccccc1)C1CCNCC1`, the Potency entry in assay [1], in [2], in [3], in assay [4], in assay [5] and in [6] was “inactive” throughout. Further, the Potency result in assay [7] is “inactive”.

On to `COP(=O)(OC)OC=C(Cl)Cl`, for which the Potency entry in assay [1], in [2], in [3], in assay [4], in [5] and in assay [6] was “inactive” throughout. For the same molecule, the Potency entry in assay [7] is “inactive”.

Regarding `O=C(O)c1nn(Cc2ccc(Cl)cc2Cl)c2ccccc12`, the Potency result in [1], in [2], in assay [4], in [5], in assay [6] and in assay [7] was “inactive” in each case. Moreover, the molecule was classed as inactive in assay [8], in assay [9], in [10], in [11], in assay [12] and in [13]. Besides, the call in assay [14], in assay [15], in assay [16], in assay [17] and in assay [18] was inactive.

`CC(C)(C)OC(=O)c1ncn2c1[C@@H]1CCCN1C(=O)c1c(Br)cccc1-2`: the Potency result in assay [1], in assay [2], in assay [3], in assay [4], in assay [5] and in assay [6] was “inactive” in each case. Besides, the Potency entry in assay [7] is “inactive”.

For the molecule `CC(C)NCC(O)c1ccc(N)c(C#N)c1` (stereo unspecified), the Potency entry in [1], in [2], in [3], in assay [4], in [5] and in assay [6] was “inactive” each time. In addition, the Potency result in assay [7] was “inactive”.

Turning to `Cc1ccc(N=CN(C)C=Nc2ccc(C)cc2C)c(C)c1`, the Potency result in [1], in [2], in assay [3], in [4], in [5] and in assay [6] was “inactive” throughout. In assay [7], the Potency entry is “inactive”.

Regarding `C[N+]1(CCC(C(N)=O)(c2ccccc2)c2ccccc2)CCCCC1`, the Potency result in [1], in assay [2], in assay [3], in assay [4], in assay [5] and in assay [6] was “inactive” in each case. Besides, the Potency result in assay [7] is “inactive”.

For `CN1CCc2cc(Cl)c(O)cc2[C@H]2c3ccccc3CC[C@@H]21`, the Potency result in assay [1], in assay [2], in assay [4], in [5], in assay [6] and in assay [7] was “inactive” throughout.

On to `Clc1ccc(CSC(Cn2ccnc2)c2ccc(Cl)cc2Cl)cc1` (stereo unspecified), for which the Potency result in assay [1], in assay [2], in [4] and in assay [7] was “inactive” each time.

`CCCC[N+]1(C)[C@@H]2CC(OC(=O)[C@H](CO)c3ccccc3)C[C@H]1[C@@H]1O[C@@H]12` (stereo partly specified): the Potency result in assay [1], in assay [2], in assay [4], in assay [5], in assay [6] and in assay [7] was “inactive” throughout.

As for `COc1cc(N)c(Cl)cc1C(=O)NC1CN2CCC1CC2` (stereo unspecified), the Potency result in assay [1], in [2], in assay [4], in [5], in assay [6] and in assay [7] was “inactive” each time.

Take `CN(C)C(=S)SSC(=S)N(C)C`: the Potency result in [2] is “inactive”.

Regarding `C[C@]12CC[C@H](O)CC1=CC[C@@H]1[C@@H]2CC[C@]2(C)C(=O)CC[C@@H]12`, the Potency entry in assay [2], in assay [4], in assay [5], in [6] and in [7] was “inactive” in each case.

Turning to `O=C(CCCN1CCC(n2c(=O)[nH]c3ccccc32)CC1)c1ccc(F)cc1`, the Potency entry in assay [1], in assay [2], in assay [4], in assay [5], in [6] and in [7] was “inactive” in each case.

Turning to `C[C@]12CC[C@H]3[C@@H](CC=C4C[C@@H](O)CC[C@@]43C)[C@@H]1CC[C@@H]2O`, the Potency entry in [1], in assay [2], in [4], in assay [5], in assay [6] and in assay [7] was “inactive” throughout.

As to `CN1C(=O)[C@@H](NC(=O)c2cc3ccccc3[nH]2)N=C(c2ccccc2)c2ccccc21`, the Potency result in assay [1], in [2], in [4], in assay [5], in [6] and in assay [7] was “inactive” each time.

As to `CC(C)C(Br)C(=O)NC(N)=O` (stereo unspecified), the Potency entry in assay [1], in assay [2], in [4], in [5], in [6] and in [7] was “inactive” in each case.

Consider `COP(=S)(OC)Oc1ccc(Sc2ccc(OP(=S)(OC)OC)cc2)cc1`, for which the Potency result in [1], in [2], in assay [4], in [5], in assay [6] and in assay [7] was “inactive” throughout.

As for `OC(O)C(Cl)(Cl)Cl`, the Potency result in assay [2], in assay [3], in assay [4], in assay [5], in assay [6] and in assay [7] was “inactive” each time.

As to `C[N+](C)(C)CCOC(=O)C(O)(c1ccccc1)c1ccccc1`, the Potency result in assay [1], in [2], in assay [4], in assay [5], in [6] and in [7] was “inactive” each time.

For `O=C(NC(=O)c1c(F)cccc1F)Nc1cc(Cl)c(OC(F)(F)C(F)C(F)(F)F)cc1Cl` (stereo unspecified), the Potency result in assay [1], in assay [2], in assay [4], in [5], in [6] and in [7] was “inactive” each time.

As to `CCOC(=O)NC(O)C(Cl)(Cl)Cl` (stereo unspecified), the Potency entry in assay [1], in [2], in assay [4], in assay [5], in [6] and in assay [7] was “inactive” in each case.

`CCCCCCCCCCCC[N+](C)(C)CCOc1ccccc1`: the Potency result in [2], in assay [3], in assay [5], in assay [6] and in assay [7] was “inactive” each time.

`C[C@H]1C(=O)O[C@@H]2CCN3CC=C(COC(=O)[C@](C)(O)[C@]1(C)O)[C@H]23`: the Potency result in [1], in [2], in assay [4], in assay [5], in assay [6] and in [7] was “inactive” in each case.

On to `CCOC(=O)c1cncn1C(C)c1ccccc1` (stereo unspecified), for which the Potency result in [1], in assay [2], in assay [4], in assay [5], in assay [6] and in [7] was “inactive” throughout.
